From PubChem BioAssay
Inconclusive results are not listed. A number with no mark means an inactive call. Calls of active or inactive are those of the source.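 Rule for the calls, unless noted: active = GFP response, as percent of the DMSO control, above the screen-wide mean plus 3 SD, about 139; inconclusive = no response measured because the compound's own fluorescence interfered; inactive = the rest.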

assay: yeast TOR pathway RPL19A-GFP modulators, primary screen, cell-based, S. cerevisiae, multiplex flow cytometry (AID 1862; in the data active = percent of DMSO control GFP below about 86%;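 note: lower values mimic rapamycin by blocking the RPL19A rise seen in DMSO cells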); conditions: S. cerevisiae RPL19A-GFP strain, flow cytometry fluorescence, 3 h; at 10 µM; hits give low values

Row | SMILES | percent of DMSO control GFP [%]
1 | COC(=O)c1ccc(NC(=O)c2ccccc2SC)cc1 | 97.8
2 | O=C(Nc1nc2ccccc2s1)c1ccc(F)cc1 | 100
3 | CC(=O)N1c2ccccc2C(C)=CC1(C)C | 101
4 | CCC(=O)Oc1ccc(C(=O)Nc2ccc([N+](=O)[O-])cc2)cc1 | 87.8
5 | C[C@]12CC[C@@H]3c4ccc(O)cc4CC[C@H]3[C@@H]1CC[C@@H]2O | 98.8
6 | C=CCNc1nc2c(c(=O)n(C)c(=O)n2C)n1CC(=C)C | 101
7 | COc1ccc(CN2CCCCC2C(=O)Nc2ccc(OC)c(OCC(C)C)c2)cc1OC (stereo unspecified) | 100
8 | Cn1cc(C2N3CC4(C)CN2CC(C)(C3)C4=O)c2ccccc21 (stereo unspecified) | 102
9 | Cc1ccc2nc(NC3=NC(CC(=O)O)C(=O)N3)nc(C)c2c1 (stereo unspecified) | 105
10 | Cc1ccc(C2CC(=O)C(C=NCCN3CCN(CC(=O)Nc4cc(C)cc(C)c4)CC3)=C(O)C2)cc1 (stereo unspecified) | 103
11 | NC(N)=NC(=O)Cc1c(Cl)cccc1Cl | 103
12 | O=C(CCSc1ccccc1)N1CCCC1 | 109
13 | O=C(Nc1ccc(F)c([N+](=O)[O-])c1)c1ccc2c(c1)OCCO2 | 106
14 | Nc1ccc2cn[nH]c2c1 | 104
15 | CCN(CC)CC#CCOC(=O)C(O)(c1ccccc1)C1CCCCC1 (stereo unspecified) | 91.1
16 | CC(C)CN1CCN(Cc2ccc(C#CC(C)(C)O)cc2)CC1CCO (stereo unspecified) | 92
17 | Cc1ccccc1NC(=O)NCCc1c[nH]c2ccccc12 | 101
18 | C#CCN1C(=O)C(O)(c2c(C)[nH]c3ccccc23)c2ccccc21 (stereo unspecified) | 103
19 | Cc1ccc(S(=O)(=O)N2CCC(C(=O)N[C@@H](C)C(=O)NC3CCS(=O)(=O)C3)CC2)cc1 (stereo partly specified) | 101
20 | CCNC(=O)c1c(N)sc2c1CCCCC2 | 103
21 | COc1ccccc1C(=O)Oc1ccc2c(c1)O/C(=C\c1ccncc1)C2=O | 94.7

assay: modulators of MEP2-GFP levels in yeast, primary screen, S. cerevisiae, multiplex flow cytometry (AID 1867);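 note: median GFP channel fluorescence of barcode-gated MEP2-GFP cells measured by flow cytometry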; conditions: S. cerevisiae MEP2-GFP strain, 3 h, at 10 µM, hits give high values, 100% means same as DMSO wells

Row | SMILES | GFP response vs DMSO
22 | Fc1ccc(-n2cc(CNCCc3ccccn3)c(-c3ccccc3Cl)n2)cc1 | 102%
23 | CO[C@@]1(NC(=O)Cc2cccs2)C(=O)N2C(C(=O)O)=C(COC(N)=O)CS[C@@H]21 | 130%
24 | N#CCC(N)=C(C#N)C#N | 120%
25 | O=C(OCCN1CCOCC1)c1cccs1 | 98.3%
26 | CC(=O)c1cc2c(cc1NC(=O)c1ccco1)OCCO2 | 107%
27 | CC(C)NS(=O)(=O)c1ccc(OCC(=O)Nc2cccc(F)c2)cc1 | 98.7%
28 | COc1ccc2[nH]c(CN3CCN(CC(C)C)C(CCO)C3)c(C)c2c1 (stereo unspecified) | 105%
29 | Cc1ccsc1C1NC(=O)c2ccccc2N1 (stereo unspecified) | 95.2%
30 | Fc1ccc(NC(=S)Nc2ccccc2Cl)cc1 | 133%
31 | CCN1C(=O)C(CC(=O)Nc2ccc(F)cc2)N(Cc2ccco2)C1=S (stereo unspecified) | 102%
32 | Cc1ccc2c(c1C)NC(C(=O)O)C1CC=CC21 (stereo unspecified) | 97.4%
33 | c1cc(-c2ccncc2)ccn1 | 95.2%
34 | NS(=O)(=O)c1ccc(CCNC(=O)C2CCCN2C(=O)OCc2ccccc2)cc1 (stereo unspecified) | 109%
35 | CC(C)CN1CCN(Cc2cccn2-c2ccccn2)CC1CCO (stereo unspecified) | 113%
36 | CC(C)COCC(CN(Cc1ccccc1)c1ccccc1)N1CCCC1 (stereo unspecified) | 121%
37 | CS(=O)(=O)NCc1ccc(C(=O)NCc2ccccc2)cc1 | 107%
38 | COc1cc(NC(=S)NN2CCN(C)CC2)cc(OC)c1OC | 108%
39 | CC(=O)[C@@H]1[C@@H](C(=O)c2ccc(C)cc2)[C@]2(C(=O)Nc3ccccc32)[C@H]2C=Cc3cc(F)ccc3N12 | 102%
40 | COC(=O)c1ccc(NC(=O)c2ccccc2SC)cc1 | 104%
41 | O=C(Nc1nc2ccccc2s1)c1ccc(F)cc1 | 106%
42 | CC(=O)N1c2ccccc2C(C)=CC1(C)C | 107%
43 | CCC(=O)Oc1ccc(C(=O)Nc2ccc([N+](=O)[O-])cc2)cc1 | 148% (active)
44 | C[C@]12CC[C@@H]3c4ccc(O)cc4CC[C@H]3[C@@H]1CC[C@@H]2O | 105%
45 | C=CCNc1nc2c(c(=O)n(C)c(=O)n2C)n1CC(=C)C | 101%
46 | COc1ccc(CN2CCCCC2C(=O)Nc2ccc(OC)c(OCC(C)C)c2)cc1OC (stereo unspecified) | 103%
